Screening results: PubChem BioAssay, National Center for Advancing Translational Sciences (NCATS)
An excerpt weighted towards active compounds, which were near 11% of everything screened.
HCV inh: inhibitors of hepatitis C virus infection. AID 651820. hit rate 3.4% among 340,000. Potency, µM (series often up to 41.8 µM), inactives show top-dose activity change, negative = inhibition, usual class: inhibitors. Huh7.5.1 HCVcc-Cre infection, luciferase reporter, 44 h; note: % is set by controls: 0 for no effect and ±100 for the full control effect
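Whole-lifecycle infectious HCVcc-Cre system; cells 1,000/well, compound then virus (~0.5 moi) added 4 h after plating, 44 h culture. Luciferase read 15 sec following 15 min substrate incubation, room temp.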
Vaccinia Venus: vaccinia inhibition (Venus reporter); Vaccinia virus Venus reporter expression, fluorescence; Potency, µM (series often up to 36.5 µM), for inactives: at the top dose activity change, negative = inhibition, most hits filed as inhibitors; hit rate 0.46% among 330,000; calls by dose curve; tested in A549 cells; note: % is set by controls: 0 for no effect and ±100 for the full control effect; nearly all actives have a fitted effect of over 30% in size
Pf growth 48h: P. falciparum growth inhibition at 48 hours (one generation). Potency, µM (doses to about 28.7 µM), without a hit: at the highest dose activity change, negative = inhibition, usual class: inhibitors. AID 504832. P. falciparum luciferase growth in erythrocytes, 48 h. hit rate 5.9% among 310,000; note: % is set by controls: 0 for no effect and ±100 for the full control effect
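Compounds are pin-transferred into medium, infected erythrocytes (2% hematocrit, 0.1% parasitemia final) are added, and plates sit one parasite generation at 37 C in 5% CO2. Detection reagent is then added and luminescence measured.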
Pf growth 96h: P. falciparum growth inhibition at 96 hour, primary screen for plastid delayed-death inhibitors; P. falciparum luciferase reporter growth, 96 h; Potency, µM (highest dose often 28.7 µM), for the others: at the highest dose activity change, negative = inhibition, hits mostly inhibitors; hit rate 6.9% among 320,000; AID 504834; note: % is set by controls: 0 for no effect and ±100 for the full control effect
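96 h incubation, 37 C, 5% CO2, of luciferase-reporter P. falciparum-infected RBCs (2% hematocrit, 0.05% parasitemia final) with test compounds; endpoint luminescence.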
NS1 function inh: influenza NS1 inhibition | AID 2326 | Potency, µM (highest dose often 46.1 µM), without a hit: top-dose activity, positive = more growth | hit rate 0.4% among 270,000; calls by dose curve; note: actives are rising curves; nearly all actives have a fitted effect of over 50% in size
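Growth recovery, yeast-based: influenza A NS1 expressed in S. cerevisiae causes slow growth, and suppressors are detected by OD600. The parent strain without NS1 is used as positive control.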
Vaccinia mCherry: inhibitors of vaccinia virus infection (mCherry reporter signal); Vaccinia virus mCherry reporter infection, fluorescence; Potency, µM (top dose mostly 36.5 µM), for the others: at the highest dose activity change, negative = inhibition, usual class: inhibitors; hit rate 0.63% among 310,000; AID 720579; calls by dose curve; tested in A549 cells; note: % is set by controls: 0 for no effect and ±100 for the full control effect; nearly all actives have a fitted effect of over 35% in size
* hit, by the source's call; i = inactive; ? = inconclusive; / = not tested or not shown; ! = not confirmed by another sample; [ ] = another dose, or the depositor's remark. Unless noted, calls come from the whole dose curve; as a rule, active = well fitted inhibition curve with a large enough effect; inconclusive = small, poorly fitted or top-dose-only effect, or another doubt; inactive = no such curve, though single readings can be large or run the other way. Potency is the fitted concentration of half-maximal effect.

SMILES	HCV inh	Vaccinia Venus	Pf growth 48h	Pf growth 96h	NS1 function inh	Vaccinia mCherry
Cc1cc([N+](=O)[O-])ccc1NCc1ccccc1	-16.4%	-7.5%	37.0%	153.9%	-7.8%	-12.4%
CC(=O)c1ccn(S(=O)(=O)c2ccc(Cl)cc2)c1	13.0%	/	18.3%	-17.9%	-2.9%	/
Cc1[nH]c2ccc(C(=O)OCCN(C)C)cc2c1C	-18.9%	-15.0%	71.0%	4.65µM*	-33.1%	/
CC(C)N(Cc1nccn1C)C(=O)CC1C(=O)NCCN1Cc1ccc(F)cc1 (configuration not stated)	11.5%	/	15.6%	13.1µM*	-8.0%	/
NS(=O)(=O)c1ccc(CCNC(=O)CN2CCN(S(=O)(=O)c3ccccc3F)CC2)cc1	5.4%	-5.2%	/	/	/	i
CCC(C)C1C(C#N)=C(N)OC2=C1C(=O)CC(C)(C)C2 (configuration not stated)	-4.0%	-0.9%	?	?	-84.3%	29.7%
COC(=O)c1cn(NC(=O)c2ccccc2[N+](=O)[O-])c(=O)c2ccccc12	-7.7%	-26.8%	-15.0%	-25.9%	/	-20.0%
Cc1ccc(NC(=O)NC2=N/C(=C(/C#N)C(=O)N3CCCC3)c3ccccc32)cc1	?	-15.0%	36.8%	?	-29.2%	-21.9%
COCCn1c(SCC(=O)c2ccccc2)nc2ccccc2c1=O	?	-11.3%	1.6%	-18.3%	-4.3%	-16.2%
O=C(Oc1ccc(N(C(=O)c2ccncc2)S(=O)(=O)c2ccc(Cl)cc2)cc1)c1ccncc1	-21.2%	/	10.0%	2.62µM*	-71.9%	/
Cc1cc(C)c(S(=O)(=O)N2CCN(C(=O)c3cc(=O)[nH]c4ccccc34)CC2)c(C)c1	-5.8%	/	11.7µM*	?	/	/
CC(Nc1nc(Cl)nc2nc[nH]c12)c1ccccc1 (configuration not stated)	/	-28.5%	/	/	/	-26.4%
COc1ccc(-c2nc(CNC(=O)NC3CCCCC3)c(C)o2)cc1	/	-17.7%	/	/	/	-20.2%
COc1cccc(C(=O)CSc2nnc(-c3cc(OC)cc(OC)c3)o2)c1	25.4%	6.4%	9.8%	4.9%	-1.3%	-24.2%
C[C@@H]1CC=C[C@H]2[C@H]1C(=O)N(Cc1ccccc1)[C@H]2c1ccc(F)c(-c2ccc(N(C)C)cc2)c1	4.6%	-11.2%	?	11.7µM*	?	?
CCOC(=O)CC1(NC(=O)c2cc(COc3cccc(OC)c3)on2)CCCCC1	10µM*	/	?	8.4%	-9.1%	/
O=C(O)c1cc(O)c2c(c1)[C@H]([C@H]1c3cc(C(=O)O)cc(O)c3C(=O)c3c(O[C@@H]4O[C@H](CO)[C@@H](O)[C@H](O)[C@H]4O)cccc31)c1cccc(OC3O[C@H](CO)[C@@H](O)[C@H](O)[C@H]3O)c1C2=O (some centres not stated)	0.355µM*!	-14.5%	3.2%	85.8%	/	i
COC(=O)CCC(C)C1CCC2C3CC[C@H]4CC(O)CC[C@@]4(C)C3CC(O)[C@]12C (some centres not stated)	/	10µM*	/	/	/	?
COc1ccc(Nc2c3c(nc4ccc(C)cc24)CCC3)cc1	?	/	8.28µM*	-2.3%	-2.1%	/
Cc1cc(C(=O)OCC(=O)Nc2ccc(F)c(F)c2F)c(C)o1	-4.7%	5.3%	0.0%	20.6%	-1.0%	-2.5%
c1ccc2c(c1)CCOC2CNCCCN1CCCCC1 (configuration not stated)	?	-4.6%	?	11.7µM*	5.7%	-1.0%
COc1ccc(S(=O)(=O)N2CCN(C(=O)COc3ccc(C)c(C)c3)CC2)cc1OC	?	-15.5%	10.4µM*	0.8%	0.5%	-20.0%
Cc1cc(C(=O)N(C)CC(=O)Nc2cccc(F)c2)no1	25.6%	6.5%	-4.7%	6.7%	/	-9.2%
COc1ccc(-c2cc(=O)n(CCC#N)[nH]2)cc1	8.1%	-23.0%	3.2%	7.38µM*	10.0%	i
Cc1nnc(NC(=O)CSc2ccccn2)s1	12.9%	/	7.0%	13.1µM*	-0.3%	/
CC(C)C(=O)N1CCN(c2ccc(NC(=O)c3ccc4c(c3)OCCO4)cc2)CC1	-7.8%	-0.4%	-17.4%	0.0%	-0.9%	-1.2%
CCN(CC)CCCNC(=O)c1cc2c(-c3cccc(OC)c3)nn(C)c2s1	11.2µM*	-23.4%	8.28µM*	80.1%	-4.4%	-7.1%
Cc1oc(-c2ccccc2Cl)nc1CN1CCCCC1c1cccnc1 (configuration not stated)	-16.2%	/	11.7µM*	?	3.6%	/
